From PubChem BioAssay (EPA / NIEHS) come the findings set out here.

Values joined by “and” are separate entries in the source; they are usually repeats but may differ in a detail not shown here. Identical values can stand only once. Some structures have more than one record in an assay (separate samples or runs), and their calls can disagree. Active and inactive are the calls of the source. The calls were made as follows: active = hit-call score of the fitted dose curve at least 0.9, where 1 is the maximum; inactive = score below 0.9.

This assay can be described thus: ATG_BRE_CIS: Attagene CIS-FACTORIAL HepG2 Assay for human Bone Morphogenetic Protein (BMP) Response Element (BRE) (AID 2282933). The settings on record: HepG2 BMP response element reporter, Attagene transcription factor profiling; actives raise or lower the signal. As for the experimental part: ATG_CIS is a cell-based, multiplexed-readout assay that uses HepG2, a human liver cell line, with measurements taken at 24 hours after chemical dosing in a 24-well plate.ATG_BRE_CIS is one of 52 assay component(s) measured or calculated from the ATG_CIS assay. It is designed to make measurements of mRNA induction, a form of inducible reporter, as detected with fluorescence intensity signals by Reverse transcription polymerase chain reaction (RT-PCR) and Capillary electrophoresis technology.Data from the assay component ATG_BRE_CIS was analyzed into 1 assay endpoint. This assay endpoint, ATG_BRE_CIS, was analyzed with bidirectional fitting relative to DMSO as the negative control and baseline of activity. Using a type of inducible reporter, measures of mRNA for gain or loss-of-signal activity can be used to understand the reporter gene at the transcription factor-level as they relate to the gene SMAD1. Furthermore, this assay endpoint can be referred to as a primary readout, because this assay has produced multiple assay endpoints where this one serves a reporter gene function. To generalize the intended target to other relatable targets, this assay endpoint is annotated to the dna binding intended target family, where the subfamily is Smad protein.
Human liver HepG2 cells are transiently transfected with multiple reporter transcription units (MRTUs) in 6-well plates using FuGene 6 reagent (Roche; 3 ml FuGene/1 mg DNA). The MRTU constructs are regulated by a cis-regulating element (promoter). […] A major difference between the CIS and TRANS system is that in CIS activities of endogenous TFs are measured, whereas the TRANS assay evaluates changes in activities of exogenous, chimeric NR-Gal4 proteins. […] At the end of 24 hour incubation, total RNA was isolated using TriZol reagent (Invitrogen). The isolated RNA is then reverse-transcribed using oligo(dT) primer and Mo-MLV reverse transcriptase (Invitrogen) with DNAse I (Ambion) treatment for 30 min. The one-tenth of the produced cDNA was amplified by PCR using Taq DNA polymerase (Invitrogen) and two reporter sequence-specific primers. The PCR products were fluorescently labeled by primer extension with 6-arboxyfluorescein (6-FAM) 5'-labeled reporter sequence-specific primer (2 min at 95 C, 20 s at 68 C and 10 min at 72 C) and these products were digested with 5U of HpaI (New England Biolabs) for 2h at 37 C. The fragments were purified using Qiaquick PCR columns (Qiagen), analyzed on an ABI 3130xL genetic analyzer (Applied Biosystems) with peak positions identified by using a set of X-rhodamine (ROX)-labeled MapMarker1000 molecular weight standards (BioVentures). The raw capillary electrophoresis data was processed using Attagraph software (Attagene).
Turning to `CCC(=O)O[C@H]1CC[C@H]2[C@@H]3CCC4=CC(=O)CC[C@]4(C)[C@H]3CC[C@]12C`, the compound was classed as inactive; the AC50 (as a rule, the concentration giving half of the maximal activity seen) is 149 µM (active) and 100 µM (active) and 160 µM (active).

Turning to `COc1ccc(O)c(C(C)(C)C)c1`, the compound was called inactive.

Take `O=NN(c1ccccc1)c1ccccc1`: the compound was called inactive.

Take `CC(C)(c1ccccc1)c1ccc(O)cc1`: the call was inactive and the AC50 is 33.4 µM (active).

Consider `Cc1ccc(O)c(C)c1`, for which the call was inactive.

With `Sc1ccccc1`, the result was inactive.

Consider `Cc1cc(-c2ccc(N)c(C)c2)ccc1N`, for which the compound was called inactive.

As for `c1cc2ccc3cccc4ccc(c1)c2c34`, the compound was classed as inactive.

On to `O=C(O)C(F)(F)C(F)(F)C(F)(F)C(F)(F)C(F)(F)C(F)(F)C(F)(F)C(F)(F)C(F)(F)F`, for which the compound was called inactive.

In the case of `ClC1=C(Cl)[C@]2(Cl)[C@@H]3[C@@H](Cl)[C@H]4O[C@H]4[C@@H]3C1(Cl)C2(Cl)Cl`, the outcome was inactive.

As for `N#Cc1ccc(N(CC(N)=O)CC(F)(F)F)cc1C(F)(F)F`, the outcome was inactive.

With `CCCCCCCCOC(=O)c1ccccc1C(=O)OCCCCCCCC`, the outcome was inactive.

Regarding `CCNc1nc(NC(C)C)nc(SC)n1`, the outcome was inactive.

As to `C=CC(=O)NCNC(=O)C=C`, the result was inactive.

For the compound `Nc1ccc(-c2ccc(N)cc2)cc1`, the compound was classed as inactive.

With `C[C@]12CCC(=O)C=C1CC[C@@H]1[C@@H]2CC[C@@]2(C)[C@H]1CC[C@]2(C)O`, the call was inactive; the AC50 is 91.5 µM (active) and 64 µM (active).

As to `CC1=C2C[C@H]3[C@@H](CC=C4C[C@@H](O)CC[C@@]43C)[C@@H]2CC[C@]12O[C@@H]1C[C@H](C)CN[C@H]1[C@H]2C`, the AC50 was 13.3 µM (active).

On to `CO/C=C(/C(=O)OC)c1ccccc1COc1cccc(C(F)(F)F)n1`, for which the AC50 is 20.2 µM (active).

In the case of `CC#Cc1cc(C)nc(Nc2ccccc2)n1`, the call was inactive.

Consider `Cc1cc(O)ccc1Cl`, for which the compound was classed as inactive.

Take `CC(C)(O)C(=O)Nc1ccc([N+](=O)[O-])c(C(F)(F)F)c1`: the AC50 was 77 µM (active) and 121 µM (active); the result was inactive.

Take `Oc1ccc(C(c2ccc(O)cc2)(C(F)(F)F)C(F)(F)F)cc1`: the AC50 is 16 µM (active) and the outcome was inactive.

For the compound `C[C@]12CCC(=O)C=C1CC[C@@H]1[C@@H]2CC[C@]2(C)C(=O)CC[C@@H]12`, the compound was classed as inactive.

Take `O=C(NC(=O)c1cc(F)c(F)cc1Cl)Nc1cc(F)ccc1N1CCC(C(=O)O)CC1`: the compound was called inactive.

Consider `CN(C)c1nc(=O)n(C2CCCCC2)c(=O)n1C`, for which the compound was called inactive.

On to `ClC(Cl)=C(c1ccc(Cl)cc1)c1ccc(Cl)cc1`, for which the compound was classed as inactive.

For the compound `CCCN(CCC)N=O`, the call was inactive.

As for `C1CC2OC2CC1C1CO1` (stereo not given), the compound was classed as inactive.

With `O=C(NC(=O)c1c(F)cccc1F)Nc1cc(Cl)c(OC(F)(F)C(F)F)c(Cl)c1`, the compound was classed as inactive.

Turning to `Clc1ccc(C(Cl)(Cl)Cl)cc1`, the result was inactive.

Consider `CCCCCCCCCc1ccc(O)cc1`, for which the result was inactive and the AC50 is 55.7 µM (active).

On to `CCC(C)(CC)c1cc(NC(=O)c2c(OC)cccc2OC)on1`, for which the AC50 is 9.92 µM (active).

Consider `C=CC(N)=O`, for which the outcome was inactive.

For the compound `NS(=O)(=O)C(F)(F)C(F)(F)C(F)(F)C(F)(F)C(F)(F)C(F)(F)C(F)(F)C(F)(F)F`, the AC50 is 45.4 µM (active) and 248 µM (active) and 15.5 µM (active).
